Measured values published in PubChem BioAssay (NCI).
This is part of a sample that, as a whole, favours compounds with a hit. Of some 79,000 tested, about 15% had one in any assay. Values without a mark were called inactive. The source made the active and inactive calls. No stated cut-off is given here; in the data, active means growth inhibition above about 70%; inactive means the rest.

Assays:
[1] = NCI Yeast Anticancer Drug Screen. Data for the rad50 strain (AID 155);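 further: 0% = growth of vehicle-only cultures of the same strain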; details: S. cerevisiae rad50 strain growth inhibition; at 50.0 µM; active compounds read high
In short: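 Readout: growth inhibition relative to vehicle-treated cultures. Compound exposure was carried out in a genetically defined yeast strain deficient in DNA damage repair.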

[2] = NCI Yeast Anticancer Drug Screen. Data for the mec2-1 strain (AID 157); details: S. cerevisiae mec2-1 strain, at 50.0 µM, active compounds read high
In short: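 Mutant yeast (mec2-1) grown with compound; growth inhibition relative to vehicle control reported.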

[3] = NCI Yeast Anticancer Drug Screen. Data for the sgs1 mgt1 strain (AID 161);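 further: 0% = growth of cultures given vehicle only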; details: S. cerevisiae sgs1 mgt1 strain, at 50.0 µM, active compounds read high
In short: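 Yeast cells carrying a defined DNA-repair defect were exposed to test compounds. Growth inhibition was measured relative to vehicle-treated controls.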

[4] = NCI Yeast Anticancer Drug Screen. Data for the cln2 rad14 strain (AID 165);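 further: 0% = growth equal to vehicle treated cultures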; details: S. cerevisiae cln2 rad14 strain, at 50.0 µM, active compounds read high
In short: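 Readout is yeast growth inhibition versus vehicle-treated controls, using a strain with cln2 and rad14 alterations exposed to compound.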

[5] = NCI Yeast Anticancer Drug Screen. Data for the bub3 strain (AID 167); details: S. cerevisiae bub3 mutant strain, at 50.0 µM, active compounds read high
In short: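 Readout: yeast growth inhibition, expressed relative to vehicle-only wells. The test organism is a mutant strain from a panel with lesions in DNA repair or checkpoint genes.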

[6] = NCI Yeast Anticancer Drug Screen. Data for the mlh1 rad18 strain (AID 175); details: S. cerevisiae mlh1 rad18 strain growth inhibition; at 50.0 µM; active compounds read high
In short: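 Genetically defined yeast (DNA repair-deficient) exposed to compounds; growth inhibition determined relative to vehicle.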

Structure (SMILES)	growth inhibition [1]	growth inhibition [2]	growth inhibition [3]	growth inhibition [4] [%]	growth inhibition [5] [%]	growth inhibition [6]
O=C(/C=C/c1ccc2c(c1)OCO2)CC(=O)/C=C/c1ccc2c(c1)OCO2	3.5%	19.6%	11.3%	7.15	-4.3	-15.6%
O=c1cc(-c2cccc3ccccc23)[nH]c2ncccc12	-13.3%	-10.7%	-21.9%	13.9	-9.3	-29.5%
COc1cc(OC)cc(C2OC(N)=C(O)C2=O)c1 (stereo not given)	9.65%	4.25%	13%	14.9	2.35	19.3%
c1ccc(SCCP(CCP(c2ccccc2)c2ccccc2)c2ccccc2)cc1 (stereo not given)	34.9%	2.6%	14.3%	22.4	37.8	57.1%
OC1C2CCC3C2CC(C(O)(c2ccccc2)c2ccccc2)C13 (stereo not given)	-0.2%	-23.6%	-8.75%	-13.2	-50	-15.4%
Nc1[nH]c(=S)[nH]c(=O)c1N=O	-2.75%	-2.55%	-5.75%	-14.7	-4.1	3.95%
O=C(CN1C(=O)c2ccccc2C1=O)C(O)CN1C(=O)c2ccccc2C1=O (stereo not given)	2.5%	0.6%	2.05%	27.9	11.4	14.6%
Nc1nc2c(ncn2C2OC(COC(=O)c3ccccc3)C(OC(=O)c3ccccc3)C2OC(=O)c2ccccc2)c(=O)[nH]1 (stereo not given)	-25.9%	-12.8%	-0.6%	11.5	0.9	-7.65%
c1ccc(C(C2=Nc3cccc4cccc(c34)N2)c2ccccc2)cc1	-36.6%	-18.4%	-50.7%	11.1	-9.75	-22.8%
CCOC(=O)/C(OC(C)=O)=C1/C=C(C(=O)c2ccccc2)CCC1	7.8%	25.2%	11.9%	-4.1	27.1	7.4%
FC(F)(F)c1nnc(-c2ccccc2)nn1	-8.8%	-16.1%	-11.4%	-36.6	-14.8	-8.5%
O=C(O)C(Nc1ccc(Cc2ccc(NC(C(=O)O)c3ccccc3)cc2)cc1)c1ccccc1 (stereo not given)	94% (active)	86% (active)	92% (active)	-4.5	37.7	90% (active)
O=C1CC(C(=O)O)C(C(Cl)(Cl)Cl)O1 (stereo not given)	-18.9%	-26.4%	1.8%	-22.7	-6.7	-1.2%
COC(=O)C(C#N)=C(C)C	2.3%	-23.6%	16.9%	19.9	0.05	7.95%
CCCCn1c(-c2ccccc2)cs/c1=N\NC(=O)Cn1c(C)nc2ccccc21	-30.8%	-8.3%	-8.4%	18.9	-3.25	-16.8%
CC(c1ccccc1)N1OC1(c1ccccc1)c1ccccc1 (stereo not given)	41.5%	50.4%	57.8%	22.9	30.6	90.1% (active)
O=[N+]([O-])c1cc(Br)c2ccccc2c1	6.7%	4.9%	6.45%	2	18.2	15.1%
Nc1ccc(Nc2c3ccccc3nc3ccccc23)cc1	96% (active)	33%	23.4%	10.3	23.4	69.3%
Cn1ccccc1=O	36.8%	-26.7%	-8.55%	-56.5	3.4	27.2%
CSc1ccc(NC(=O)c2cccc([N+](=O)[O-])c2C(=O)O)cc1	5.05%	8.25%	13.2%	-6.35	15.2	1.6%

Structure (SMILES)	growth inhibition [1]	growth inhibition [2]	growth inhibition [3]	growth inhibition [4] [%]	growth inhibition [5] [%]	growth inhibition [6]
CC(=O)OCC(OC(C)=O)C(OC(C)=O)C(OC(C)=O)C(OC(C)=O)c1cnn(-c2ccccc2)n1 (stereo not given)	15.9%	-1.85%	11.6%	32.1	6.05	-10.6%
CCCCCCCCCCCCCCCCSCCOC(=O)C1C2CCC(O2)C1C(=O)O (stereo not given)	55.9%	-18.4%	10.4%	13.9	30.2	37.6%
CC(C)=NN/C=N/S(=O)(=O)c1ccc(C)cc1	15.2%	6.05%	10.4%	25	2.1	4.65%
CCOc1ccc(NC(=O)COc2ccc(Cl)cc2Cl)cc1	14.9%	22.3%	23.5%	18.4	26.1	14.9%
CC(C)=CCC1=C(O)c2ccccc2C(=O)C1=O	16.6%	5.15%	14.2%	0.4	-4.25	13.1%
Nc1nc(Cc2ccccc2)nc2[nH]ncc12	3.85%	6.3%	3.2%	-18.5	-8.9	-1.6%
CCCCCCCCCCCCCC(=O)CCCC	-9.7%	-8.4%	2.2%	-22.5	-2.45	-18%
C=C1c2c(cc3c(c2O)c(=O)c2ccccc2n3C)OC1(C)C	-31.2%	-36.6%	-23.1%	-24.3	-25.8	-25.4%
C=CCc1cc(C(Cc2ccccc2)NC(C)C)cc(OCc2ccccc2)c1OCc1ccccc1 (stereo not given)	10.1%	11.5%	16.9%	-3.95	47.6	50.9%
CC(C)Oc1ccc(C(=O)O)cc1	23.6%	5.05%	4.75%	-0.15	-19.1	14.1%
C[C@H]1C(=O)c2c(cc(O)c(C3OC(CO)C(O)C(O)C3O)c2O)OC1c1ccc(O)c(O)c1 (stereo not given in full)	2.65%	-18.6%	-16.8%	8.45	-0.25	12.6%
O=P(O)(O)Oc1ccc(NCCO)cc1	-9.5%	-5%	3.3%	17.4	7.55	-13.9%
c1ccc2c(c1)N=C(NNC1=Nc3ccccc3SC1)CS2	2.35%	-2.85%	2.4%	-0.55	1.25	0.65%
CC1=NN(C(=O)c2ccc(Cl)cc2)C(=O)/C1=C/c1ccc(O)cc1	-6.65%	-16.6%	-38.6%	-7.55	-3.55	-19.9%
c1ccc2c(c1)nn1c3ccc4nonc4c3[n-][n+]21	1.2%	-0.5%	25.9%	13.2	31.4	-11.4%
CC1=CCC(C#N)N(C)C1c1ccccc1 (stereo not given)	2%	-5.25%	-13.4%	-48.1	-12.3	8.85%
COc1ccc(NC(=O)Nc2ccc(Cl)cc2C)cc1	-13.4%	-2.8%	-11.6%	-12.2	-12.5	-15.2%
C#CC(C)(C)Oc1cc(O)c2c(=O)c3ccccc3n(C)c2c1	-7.9%	-0.35%	12.2%	5.3	0.2	0%
Cc1ccc(S(=O)(=O)NC(=O)C#CCOC2CCCCO2)cc1 (stereo not given)	8.7%	-0.85%	-3.3%	14.3	22.6	18.2%
CCOC(=O)C(=CNc1cccc(Cl)c1)C(=O)OCC	-2.8%	-11.4%	-18.9%	-26.9	32.2	-19.9%
